Data: PubChem BioAssay (NCATS)
Records with an inconclusive call do not appear. Calls of active or inactive are those of the source. Unless noted, the call rests on the fitted dose curve.

Columns and labels:
[1] = qHTS for Inhibitors of the Functional Ribonucleoprotein Complex (vRNP) of Lassa (LASV) Arenavirus: LASV Primary Screen - GLuc reporter signal (AID 1347082; calls by dose curve; tested in HEK293 reporter line; further: nearly all actives have a fitted effect of over 60% in size; further: potency means the concentration at half of the fitted maximal effect; on activity change, negative = inhibition: on the % scale 0 is the no-effect control and ±100 the full control effect)
[2] = qHTS for Inhibitors of the Functional Ribonucleoprotein Complex (vRNP) of Lassa (LASV) Arenavirus: Viability assay - alamar blue signal for LASV Primary Screen (AID 1347083; calls by dose curve; tested in HEK293 reporter line; further: nearly all actives have a fitted effect of over 80% in size; further: potency means the concentration at half of the fitted maximal effect; on activity change, negative = reduced viability: on the % scale 0 is the no-effect control and ±100 the full control effect)
[3] = target: Nucleoprotein (Lymphocytic choriomeningitis virus (strain Armstrong)) (UniProt P09992); assay: qHTS for Inhibitors of the Functional Ribonucleoprotein Complex (vRNP) of Lymphocytic Choriomeningitis Arenaviruses (LCMV): LCMV Primary Screen - GLuc reporter signal (AID 1347086); further: nearly all actives have a fitted effect of over 70% in size; further: potency means the concentration at half of the fitted maximal effect; on activity change, negative = inhibition: on the % scale 0 is the no-effect control and ±100 the full control effect
[4] = Primary qHTS for inhibitors of SARS-S pseudo-typed particle cell entry (AID 1479145); further: on the % scale 0 is the no-effect control and ±100 the full control effect; nearly all actives have a fitted effect of over 45% in size
[5] = Primary qHTS for Huh7 cytotoxicity: counterscreen for inhibitors of MERS-S pseudotyped particle cell entry (AID 1479147); conditions: outcome: dose series up to 57.1 µM unless noted
[6] = Primary qHTS for inhibitors of MERS-S pseudo-typed particle cell entry (AID 1479149); further: nearly all actives have a fitted effect of over 60% in size
[7] = Primary qHTS for Vero E6 cytotoxicity: counterscreen for inhibitors of SARS-S pseudo-typed particle cell entry (AID 1479150); conditions: outcome: dose series up to 57.1 µM unless noted
[8] = Cytotoxicity counterscreen for inhibitors of SARS-CoV-2 cell entry (AID 1645845); further: nearly all actives have a fitted effect of over 50% in size; further: potency means the concentration at half of the fitted maximal effect
In short: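 Counterscreen run in the same HEK293-ACE2 line as the pseudotyped-particle entry assay, without particles. Viability after 48 h at 37 C was read as ATP luminescence, scaled between cell-containing and cell-free wells.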

[9] = target: Nuclear receptor subfamily 1 group I member 3 (Homo sapiens) (UniProt Q14994); assay: Primary qHTS for antagonist of constitutive androstane receptor (CAR) against the NCATS DSHEA and TCM libraries (AID 1794836; active means well fitted curve in the direction sought with a large enough effect; an effect the other way counts as inactive or inconclusive;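 further: HepG2 cells stably expressing hCAR with CYP2B6 luciferase reporter stimulated by CITCO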)
In short: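 HepG2-CYP2B6-hCAR cells, attached 5 h, given compounds plus CITCO agonist […], incubated 24 h at 37 C. Luciferase luminescence read, multiplexed with CellTiter-Fluor viability (Ex/Em 405/540 nm).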

[10] = Primary qHTS to identify inhibitors of SARS-CoV-2 cell entry (AID 1645846); conditions: activity change, negative = inhibition: at 57.1 µM (top of the series) unless noted; further: nearly all actives have a fitted effect of over 45% in size
In short: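 HEK293-ACE2 (Expi293F, stable hACE2), 1500 cells/well, o/n 37C; cpd 23 nL pin, 1 h; MLV-PP w/ SARS-CoV-2-S (Wuhan-Hu-1, Δ19 C-term); 48 h 37C; Bright-Glo luminescence; normalized vs S-PP and bald PP.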

[11] = Confirmatory qHTS for VERO E6 Cytotoxicity Assay: Counterscreen for SARS-CoV-2 CPE Assay (AID 1508605); further: nearly all actives have a fitted effect of over 60% in size; further: potency means the concentration at half of the fitted maximal effect
[12] = Confirmatory qHTS for activators (rescue) of SARS-CoV-2 Cytopathic Effect (CPE) (AID 1508606); further: potency means the concentration at half of the fitted maximal effect; nearly all actives have a fitted effect of over 70% in size
[13] = Confirmatory qHTS to identify inhibitors of SARS-CoV-2 cell entry (AID 1645844); further: potency means the concentration at half of the fitted maximal effect; nearly all actives have a fitted effect of over 45% in size
In short: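 HEK293-ACE2, overnight seeding; cpd 1 h, 37C/5% CO2; + SARS-CoV-2-S MLV PP (Wuhan-Hu-1, ΔC19); 48 h; Bright-Glo luminescence. Data normalised to S PP and bald PP wells.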

[14] = VSVG counterscreen qHTS to identify inhibitors of SARS-CoV-2 cell entry (AID 1645847); further: potency means the concentration at half of the fitted maximal effect; nearly all actives have a fitted effect of over 65% in size
In short: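 Expi293F/hACE2 cells, overnight plating; cpd 1 h, 37C/5% CO2; + VSV-G PP (MLV pseudotyping), 48 h; supernatant removed, Bright-Glo luciferase read. Norm: VSV-G PP and bald PP wells.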

[15] = Inducers of the Endoplasmic Reticulum Stress Response (ERSR) in human glioma: Validation (AID 504836; active means well fitted curve in the direction sought with a large enough effect; an effect the other way counts as inactive or inconclusive; further: 0% is about no effect)
In short: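 Stably transfected U87-MG glioma cells carrying a GRP78-based luciferase sensor; 16 h compound incubation. Luminescence end-point read 10 min after Bright-Glo addition at room temperature.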

[16] = qHTS for Inhibitors of the Functional Ribonucleoprotein Complex (vRNP) of Lymphocytic Choriomeningitis Arenaviruses (LCMV): Viability assay - alamar blue signal for LCMV Primary Screen (AID 1347085; calls by dose curve; tested in HEK293 reporter line; further: on the % scale 0 is the no-effect control and ±100 the full control effect; nearly all actives have a fitted effect of over 80% in size)

Chain of Nucleoprotein (Lymphocytic choriomeningitis virus (strain Armstrong)) (P09992 whole entry, looked up): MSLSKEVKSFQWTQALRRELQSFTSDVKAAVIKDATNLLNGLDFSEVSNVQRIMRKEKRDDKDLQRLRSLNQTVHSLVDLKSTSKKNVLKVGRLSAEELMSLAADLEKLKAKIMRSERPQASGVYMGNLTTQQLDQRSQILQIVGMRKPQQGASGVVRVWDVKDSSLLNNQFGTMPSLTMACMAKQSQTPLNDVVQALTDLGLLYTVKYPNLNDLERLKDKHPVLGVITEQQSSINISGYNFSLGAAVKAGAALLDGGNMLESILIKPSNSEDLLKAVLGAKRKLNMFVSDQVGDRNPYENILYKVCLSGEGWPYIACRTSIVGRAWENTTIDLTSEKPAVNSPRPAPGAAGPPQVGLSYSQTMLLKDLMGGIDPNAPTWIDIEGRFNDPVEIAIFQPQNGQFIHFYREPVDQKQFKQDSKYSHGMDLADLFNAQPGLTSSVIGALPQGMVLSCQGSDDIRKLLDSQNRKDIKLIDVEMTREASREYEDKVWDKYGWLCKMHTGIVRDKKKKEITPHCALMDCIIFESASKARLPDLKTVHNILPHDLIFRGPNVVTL
Chain of Nuclear receptor subfamily 1 group I member 3 (Homo sapiens) (Q14994 whole entry, looked up): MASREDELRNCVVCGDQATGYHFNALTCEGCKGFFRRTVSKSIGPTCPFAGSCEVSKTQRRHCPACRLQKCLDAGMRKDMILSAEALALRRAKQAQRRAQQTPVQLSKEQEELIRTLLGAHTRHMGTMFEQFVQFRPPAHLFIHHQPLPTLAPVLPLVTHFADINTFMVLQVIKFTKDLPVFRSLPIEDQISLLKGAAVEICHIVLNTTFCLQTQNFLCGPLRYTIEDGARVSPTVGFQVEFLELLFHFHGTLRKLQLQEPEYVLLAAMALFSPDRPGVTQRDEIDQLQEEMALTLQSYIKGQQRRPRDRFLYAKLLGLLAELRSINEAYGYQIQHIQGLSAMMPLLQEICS

CC(C)(C)NC(=O)[C@H]1CN(Cc2cccnc2)CCN1C[C@@H](O)C[C@@H](Cc1ccccc1)C(=O)N[C@H]1c2ccccc2C[C@H]1O
inactive: Potency [1] | Potency [2] | Potency [3]

Cc1ncc(C[n+]2csc(CCO)c2C)c(N)n1
inactive: Potency [1] | Potency [2] | Potency [3] | Potency [4] | outcome [5] | Potency [6] | outcome [7] | Potency [8] | Potency [9]

C=CCNc1c(O)cc2c(O)c1C[C@@H](C)C[C@H](OC)[C@@H](O)[C@@H](C)C=C(C)[C@H](OC(N)=O)[C@@H](OC)C=CC=C(C)C(=O)N2
active: Potency [1] 10.9 µM | Potency [2] 4.85 µM | Potency [3] 4.85 µM

COc1ccc(-c2cc3nccn3c(Nc3ncccc3C(N)=O)n2)cc1OC
inactive: Potency [1] | Potency [3] | Potency [8]
active: Potency [2] 2.17 µM

C=C(C)[C@@]12OC3(c4ccccc4)O[C@@H]1[C@@H]1[C@@H]4O[C@]4(CO)[C@@H](O)[C@]4(O)C(=O)C(C)=C[C@H]4[C@@]1(O3)[C@H](C)[C@H]2OC(=O)/C=C/C=C/c1ccccc1
inactive: Potency [1] | Potency [2] | Potency [3]

Cc1ccc(NC(=O)Nc2cc(C(F)(F)F)ccc2F)cc1Nc1ccc2c(c1)NC(=O)C2=Cc1ccc[nH]1
active: Potency [1] 30.6 µM | Potency [2] 17.2 µM | Potency [3] 27.3 µM

Cc1cccc(-c2[nH]c(C(C)(C)C)nc2-c2ccc3c(c2)OCO3)n1
active: Potency [1] 10.9 µM | Potency [2] 7.69 µM | Potency [3] 7.69 µM | Potency [8] 17.8 µM

CCCCCC[C@@H](O)C/C=C\CCCCCCCC(=O)O
-16.6%: activity change, negative = inhibition [10]
inactive: Potency [1] | Potency [2] | Potency [3] | outcome [5] | Potency [6] | outcome [7] | Potency [8]

CC(=O)O[C@@H]1/C=C/[C@](C)(O)C[C@@H](C)C/C=C/[C@H]2[C@H](O)C(C)=C(C)[C@H]3[C@H](Cc4ccccc4)NC(=O)[C@@]123
inactive: Potency [1] | Potency [3]
active: Potency [2] 2 µM

C[C@@H](NCc1cc2ccccc2[nH]1)c1cccc2ccccc12
inactive: Potency [1] | Potency [2] | Potency [3]

O=C1c2ccccc2C(=O)N1Cc1ccccc1
inactive: Potency [1] | Potency [2] | Potency [3]

COc1cc(C(=O)O[C@@H]2CC(C)=CC[C@@]3(C)CC[C@](O)(C(C)C)[C@H]23)ccc1O
inactive: Potency [1] | Potency [2] | Potency [3]

C[C@]12C=CC(=O)C=C1CC[C@@H]1[C@@H]2CC[C@]2(C)C(=O)CC[C@@H]12
inactive: Potency [1] | Potency [2] | Potency [3]

CC(C)(C)Cn1c(N)nc2ccc(-c3[nH]c(C(C)(C)C)nc3-c3ccc(F)cc3)nc21
inactive: Potency [1] | Potency [2] | Potency [3]
active: Potency [11] 11.2 µM | Potency [12] 1.58 µM

NC(=O)c1cccc2cn(-c3ccc([C@@H]4CCCNC4)cc3)nc12
inactive: Potency [1] | Potency [3] | Potency [11]
active: Potency [2] 10.9 µM | Potency [12] 11.2 µM | Potency [13] 4.29 µM | Potency [14] 2.15 µM

COc1cc2c(cc1OC)CN(CCc1ccc(NC(=O)c3cc(OC)c(OC)cc3NC(=O)c3cnc4ccccc4c3)cc1)CC2
active: Potency [2] 19.3 µM
inactive: Potency [1] | Potency [3] | Potency [8]

CN(C)CCCc1cc(C(=O)Nc2ccc(-c3ccncc3)cc2)ccc1O
inactive: outcome [15] | Potency [1] | Potency [2] | Potency [16]

CCCCCCCCCCCCCCCC(N)=O
inactive: activity change, negative = inhibition [1] 1.8% [at 5.82 µM] | activity change, negative = reduced viability [2] 2.57% [at 5.82 µM] | activity change, negative = inhibition [3] -29.4% [at 5.82 µM]

CC(C)(N)c1ccc(-c2nc3ccccc3nc2-c2ccccc2)cc1
active: Potency [2] 19.3 µM | Potency [12] 10 µM
inactive: Potency [1] | Potency [3] | Potency [8]
